High-throughput results (PubChem)
SF-1 inh: blocks the human nuclear receptor SF-1; CHO-K1 Gal4-SF-1 LBD luciferase reporter; Q13285; 65,000 tested, 0.55% active; inhibition, % at 10 µM;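 active = inhibition above the mean inhibition of all tested compounds plus 3 SD, cut at about 48% in these data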
Target sequence (Q13285 whole entry, looked up, the tested form may be a part): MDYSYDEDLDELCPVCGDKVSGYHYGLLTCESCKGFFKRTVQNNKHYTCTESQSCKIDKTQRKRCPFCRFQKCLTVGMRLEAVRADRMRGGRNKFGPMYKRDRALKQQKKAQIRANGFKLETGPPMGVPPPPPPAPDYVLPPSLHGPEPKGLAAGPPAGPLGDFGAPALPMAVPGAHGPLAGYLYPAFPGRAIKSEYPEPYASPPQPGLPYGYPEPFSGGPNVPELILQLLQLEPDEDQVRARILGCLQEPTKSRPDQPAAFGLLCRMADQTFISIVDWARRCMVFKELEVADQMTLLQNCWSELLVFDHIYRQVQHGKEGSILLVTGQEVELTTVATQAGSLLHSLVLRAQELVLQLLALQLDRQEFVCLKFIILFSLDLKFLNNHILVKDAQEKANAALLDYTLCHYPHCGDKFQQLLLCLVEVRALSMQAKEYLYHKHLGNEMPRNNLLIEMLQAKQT
Of the large screens only hits and unclear results are named; the others gave an inactive call. The entries come from a sample that favours hits as a whole.

CCOCCCNc1ccc(-c2ccccc2)nn1	none
COc1cccc(C(=O)Cn2c(Br)nc3c2c(=O)n(C)c(=O)n3C)c1	none
O=C1c2ccccc2C(=O)C1c1nccc2ccccc12	SF-1 inh 59.8
COC(=O)C1C(O)=C(C=NCC(C)N=CC2=C(O)C(C(=O)OC)C(C)(C)CC2=O)C(=O)CC1(C)C (centres undefined)	none
COC(=O)c1ccc(Oc2cc(C)nc(-n3nc(C)cc3C)n2)cc1	SF-1 inh 51.1
Cn1c(=O)c2c(nc(NCc3ccco3)n2C/C=C/c2ccccc2)n(C)c1=O	SF-1 inh 53.1
CC1CC(=O)N(CC(=O)Nc2ccc3c(c2)OCCO3)c2ccccc2S1 (centres undefined)	none
CN(C)c1ccc(NC(=O)Nc2cccc(Cl)c2)cc1	none
CC(C)Cc1cc(C(=O)N2CCN(c3ccc(F)cc3)CC2)no1	none
N#Cc1c(NC(=O)CSc2ncn[nH]2)sc2c1CCCCC2	SF-1 inh 88.2
COc1ccc(Cl)cc1N(C)C(=O)CCNC(=O)Cn1cnc2ccccc2c1=O	none
COc1ccc(OCc2cccc(C(=O)O)c2)cc1	SF-1 inh 94
c1c2c(cc3sc(N4CCOCC4)nc13)OCCO2	SF-1 inh 65
CCN(CC)Cc1c[nH]c2c(C(=O)OC)cccc12	none
COCCNC(=O)c1cc(-c2ccccc2OC)on1	none
CCOC(=O)C1=C(C)Nc2ncnn2C1/C=C/c1ccccc1 (centres undefined)	none
CC(C)c1nc(SCC(=O)Nc2ccc3c(c2)OCCO3)c2c(=O)n(C)c(=O)n(C)c2n1	none
Cc1ccc(S(=O)(=O)NCC(=O)OCN2C(=O)c3ccccc3C2=O)cc1	none
CCS(=O)(=O)c1ccc2oc(Nc3ccccc3C)nc2c1	none
CCCCCCC1C(C#N)=C(N)OC2=C1C(=O)CC(C)(C)C2 (centres undefined)	none
COC(=O)c1cc2sc(Cl)cc2n1CC(=O)N1CCCc2ccccc21	none
c1ccc(-c2noc(-c3cccc4ccccc34)n2)cc1	none
Cc1oc2cc3c(C(=O)OCCN(C)C)c(C)oc3cc2c1C(=O)OCCN(C)C	SF-1 inh 79
O=C(OCc1nc2ccccc2s1)c1cnccn1	none
CC(C)OC(=O)CSc1nnnn1-c1ccc2c(c1)OCCO2	none
CCOC(=O)c1c(C)[nH]c(C(=O)Nc2ccc3c(c2)OCO3)c1C	none
C=CCOc1ccc2c(c1)c(S(=O)(=O)c1ccc(C)cc1)cn2COC	none
Nc1nonc1-c1nc2ccccc2n1Cc1ccc(Cl)cc1	none
CN(C)S(=O)(=O)c1ccc(NC(=O)c2ccccn2)cc1	none
CCOP(=O)(c1c(F)c(F)c(F)c(F)c1F)C1(O)CCCCC1 (centres undefined)	none
CCCn1c(C)cc(C(=O)CN2C(=O)c3ccccc3C2=O)c1C	none
COc1ccc(N2CCN(C(=O)c3ccc(S(=O)(=O)N4CCOCC4)cc3)CC2)cc1	none
c1ccc2c(-c3nc(-c4ccncc4)no3)cccc2c1	none
COc1ccc(S(=O)(=O)NCCC(=O)NCc2ccccc2)cc1	none
CCOc1cccc(-c2nnc(SCC(=O)Nc3ccc(OC)c(OC)c3)n2N)c1	none
CC(=O)Nc1ccccc1OCC(=O)c1cc(C)n(Cc2cccs2)c1C	SF-1 inh 70.1
CCC(CC)C(=O)NCCc1cc2ccc(C)c(C)c2[nH]c1=O	none
CCn1ncc(C2=NOC(C(=O)N3CCC(C(N)=O)CC3)C2)c1C (centres undefined)	none
Cc1cc(N2CCN(C(=O)c3ccco3)CC2)n2nc(-c3cccc(Cl)c3)cc2n1	none
Cc1cc(N2CCN(c3nc4ccccc4s3)CC2)n2ncnc2n1	SF-1 inh 55.4
O=C(CN(C1CCCCC1)S(=O)(=O)c1ccc(Cl)cc1)NCCCO	none
CSCc1nnc(NC(=O)c2ccc(S(=O)(=O)N(CC(C)C)CC(C)C)cc2)o1	SF-1 inh 48
CN(C)c1ccc(NC(=S)c2ccccn2)cc1	SF-1 inh 86
Cc1ccc(-n2cc(-c3ccccc3)[nH]c2=O)cc1F	none
COc1cccc(-n2nnnc2SCC(=O)Nc2cccc(C)n2)c1	none
CC(C)CCNC(=O)CN(CCN1CCOCC1)C(=O)Cn1nnc(-c2ccc(F)cc2)n1	none
O=S(=O)(c1ccccc1)N(C1=NCCS1)S(=O)(=O)c1ccccc1	none
CC(C)Nc1nc(SCC(=O)Nc2ccccc2)nc(N2CCOCC2)n1	none
COc1cccc(-c2nc(-c3ccccc3)no2)c1	none
CCOc1ccccc1N(CC(=O)Nc1ccc(C)cc1)S(C)(=O)=O	none
CCn1c(CNC(=O)c2ccc3c(c2)OCO3)nnc1SCC(=O)Nc1cc(C)ccc1OC	none
C=C(C)CSc1nnc([C@H](CCSC)NC(=O)OC(C)(C)C)o1	none
Cc1ccc(-c2ccc(OCC(=O)N3CCOCC3)cc2)cc1	none
O=C(CN1C(=O)CCSc2ccccc21)Nc1cccc(F)c1	none
Cc1cccc(NC(=O)CSc2nnc(-c3cc(C)n(-c4ccccc4)c3C)o2)c1C	SF-1 inh 72.7
Cc1ccc(Nc2nc(CSc3nnnn3-c3ccccc3)cs2)cc1	none
COC(=O)Nc1ccc(OCc2ccccc2)cc1	none
CCC1CCCCN1C(=O)COc1cc(=O)n(C)c2ccccc12 (centres undefined)	none
COCCNc1nc2c(c(=O)n(C)c(=O)n2C)n1Cc1cccc(C)c1	none
COc1ccc(-c2noc(CCCC(=O)NCCc3ccccc3)n2)cc1OC	SF-1 inh 60
CC(C)CCNC(=O)NC(=O)COc1ccccc1C#N	none
Cc1nnc(N2CCOCC2)c2ccccc12	none
Cc1ccc(-c2nc(Nc3ccccc3)n[nH]2)cc1	none
CCCC(=O)Nc1cccc(C(=O)Nc2nccs2)c1	none
O=c1c2ccccc2cnn1-c1nc2ccccc2s1	SF-1 inh 90.0
Cc1ccc(S(=O)(=O)N(CC(=O)NCc2ccncc2)C2CCCCC2)cc1	none
COc1ccc(CCNS(=O)(=O)c2ccccc2)cc1OC	none
Cc1ccccc1NC(=O)CSc1[nH]c(=O)cc(C)c1C#N	none
Cc1nn(-c2nc3ccccc3s2)c(N)c1Sc1ccc(F)cc1	none
Cn1c(=O)c2c(nc(N3CCOCC3)n2CCCNC2=NCCC2)n(C)c1=O	none
CC(C)Sc1nnc(Nc2ccccc2)s1	none
COC(=O)c1ccc(CSc2nnnn2-c2ccccc2)o1	none
CCc1nnc(NC(=O)CSc2nc(C)c3c(c2C#N)CCCC3)s1	none
Cc1noc(C)c1CSc1nc2ccccc2s1	none
Cc1ccc(Cl)cc1NC(=O)CSc1nnc(C)n1-c1ccccc1	none
COc1ccc(-c2noc(CCC(=O)NCCN3CCN(c4ccccc4F)CC3)n2)cc1	none
Cc1csc(SCC(=O)c2cc(C)n(Cc3cccs3)c2C)n1	SF-1 inh 60.1
C=CCn1c(NCCc2ccccc2)nc2c1c(=O)n(C)c(=O)n2C	none
COc1ccccc1C(=O)Nc1ccc2c(c1)OCCO2	none
O=C(Cn1cc2c(n1)CCCC2)Nc1cc(-c2cccc(Cl)c2)no1	none
CCSCCOC(=O)C1=C(C)NC(=O)NC1c1cc(OC)ccc1OC (centres undefined)	none
COCCCNC(=O)c1ccc(NS(C)(=O)=O)cc1	none
COc1cc(SC)ccc1C(=O)Nc1ccccc1C#N	none
CCC(C(=O)N1CCc2ccccc2C1)n1nc(C)n2c(cc3occc32)c1=O (centres undefined)	none
CC(=O)N1CCc2c(sc(NC(=O)c3ccc4c(c3)OCCO4)c2C#N)C1	none
O=c1nc(N2CCOCC2)ccn1Cc1ccc(Br)cc1	none
COc1ccc(CCNc2nnc(Sc3nnnn3-c3ccccc3)s2)cc1OC	SF-1 inh 68
CCOC(=O)C1CCCN(C(=O)CCCOc2cc(=O)n(C)c3ccccc23)C1 (centres undefined)	none
COc1ccc2nc(NC(=O)c3ccc(-n4nc(C)cc4C)cc3)sc2c1	none
